# JMJD2A Tudor inh = blocks the human JMJD2A Tudor domain | O75164 | AlphaScreen JMJD2A-Tudor / H3K4me3 peptide binding | Potency, µM (highest dose often 114 µM), for the others: at the top dose activity change, negative = inhibition, most hits filed as inhibitors | actives 4.4% (n = 390,000); also: % is scaled to controls: 0 for no effect and ±100 for the full control effect; nearly all actives have a fitted effect of over 50% in size
# HP1b binding inh = blocks HP1-beta chromodomain binding to methylated histone tails. P83916. AlphaScreen HP1-beta / biotin-H3K9me3 peptide binding. Potency, µM (titrated, usually from 114 µM), inactives show at the top dose activity change, negative = inhibition, usual class: inhibitors. actives 0.56% (n = 390,000). AID 540317; also: nearly all actives have a fitted effect of over 70% in size
# Target sequence (P83916 whole entry, looked up): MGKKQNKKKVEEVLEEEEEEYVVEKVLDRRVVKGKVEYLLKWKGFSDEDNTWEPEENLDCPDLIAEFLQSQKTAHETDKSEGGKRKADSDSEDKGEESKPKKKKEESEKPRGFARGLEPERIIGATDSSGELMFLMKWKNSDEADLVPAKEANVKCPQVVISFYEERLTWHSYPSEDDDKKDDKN
#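 HP1-beta protein (50 nM final) preincubated 30 min at room temperature with biotinylated H3(1-18)K9me3 peptide (50 nM) in PBS pH 7.4, 0.01% Tween-20, then compound added for 30 min. AlphaScreen streptavidin donor/nickel chelate acceptor beads (10 ug/mL final), 30 min dark, luminescence read.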
# L3MBTL1 block = blocks human L3MBTL1; Q9Y468; AlphaScreen L3MBTL1–H3K9me1 peptide binding; Potency, µM (highest dose often 57.1 µM), inactives show top-dose activity, negative = inhibition, usual class: inhibitors; actives 0.66% (n = 230,000); also: % is scaled to controls: 0 for no effect and ±100 for the full control effect; nearly all actives have a fitted effect of over 60% in size
#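 L3MBTL1 (50 nM) pre-complexed 30 min with biotinylated H3(1-15)K9me1 peptide (75 nM), then compounds added for 30 min at room temperature; AlphaScreen streptavidin donor/nickel chelate acceptor beads (10 ug/mL final) read after 30 min dark incubation.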
# BAZ2B block = BAZ2B (human) inhibition; AlphaScreen BAZ2B-H3K14Ac peptide displacement; Potency, µM (doses to about 114 µM), for the others: top-dose activity change, negative = inhibition, most hits filed as inhibitors; Q9UIF8; actives 4.4% (n = 360,000); also: % is scaled to controls: 0 for no effect and ±100 for the full control effect; nearly all actives have a fitted effect of over 60% in size
#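 AlphaScreen luminescence quantifies BAZ2B engagement of H3K14Ac peptide; the protein and biotinylated peptide are both at 50 nM final, buffer PBS pH 7.4 with 0.01% Tween-20, all steps at room temperature.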
# G9a block = blocks human histone lysine methyltransferase G9a; G9a H3K9 monomethylation, AlphaScreen, 2 h; actives 8.8% (n = 350,000); AID 504332; Potency, µM (doses to about 102 µM), for the others: top-dose activity, negative = inhibition, usual class: inhibitors; also: % is scaled to controls: 0 for no effect and ±100 for the full control effect; nearly all actives have a fitted effect of over 75% in size
# Target sequence (Q96KQ7 913-1193 limits assumed): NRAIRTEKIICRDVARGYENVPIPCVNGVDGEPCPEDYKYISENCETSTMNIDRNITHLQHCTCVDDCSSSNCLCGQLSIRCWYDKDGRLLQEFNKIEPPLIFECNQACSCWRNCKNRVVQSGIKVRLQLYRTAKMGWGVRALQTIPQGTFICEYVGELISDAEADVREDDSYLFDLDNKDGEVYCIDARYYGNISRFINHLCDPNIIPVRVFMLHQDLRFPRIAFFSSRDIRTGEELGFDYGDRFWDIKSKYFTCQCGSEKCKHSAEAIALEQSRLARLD
#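 Readings reflect AlphaScreen signal from monomethyl-H3K9 antibody detection. HMT at 20 nM; substrate b-H3K9 500 nM; cofactor SAM 20 uM; 2 h RT reaction; compounds tested as titrations in qHTS with 15 min preincubation.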
# An asterisk follows results filed as active; ? = inconclusive; nt = no result shown; ! = a repeat was not active; [ ] = remark or other dose. This is a sample that favours compounds with a hit; in the whole collection about 11% have one here. Calls follow the shape of the dose curve; as a rule, active = well fitted inhibition curve with a large enough effect; inconclusive = small, poorly fitted or top-dose-only effect; inactive = no such curve, though single readings can be large or run the other way. Potency is read from the fitted curve at half-maximal effect.
SMILES,JMJD2A Tudor inh,HP1b binding inh,L3MBTL1 block,BAZ2B block,G9a block
COc1ccccc1OCC(=O)Nc1ccc(N2CCCCC2)cc1,?,-6.1%,?,?,22.4µM*
O=C(CCN=C1NS(=O)(=O)c2ccccc21)OCC(=O)c1ccccc1Cl,-14.9%,10.0%,4.6%,0.2%,56.2µM*
CC1CCN(C(=O)c2nc[nH]c2C(=O)N2CCc3ccccc3C2)CC1,-4.9%,33.0%,2.3%,1.3%,3.3%[0.501 µM]
O=C(NCc1ccccn1)c1cc(-c2ccc(-c3ccccc3)cc2)nc2ccccc12,?,7.8%,-18.7%,?,3.16µM*
Cc1cnc(NC(=O)/C=C/c2ccc(Br)o2)s1,-25.4%,18.9%,3.5%,-1.9%,nt
COc1ccccc1CNC(=O)c1ccccc1C(=O)NC(CC(C)C)C(=O)NCc1ccccc1OC (centres undefined),35.5µM*,3.2%,nt,?,-5.3%[59 µM]
O=C(O)c1[nH]c2ccccc2c1C=NCc1ccccc1Cl,-11.6%,28.6%,-11.7%,-12.5%,56.2µM*
CNC(=S)N(CCc1c(C)[nH]c2ccc(C)cc12)Cc1ccco1,?,-19.0%,-0.2%,50.1µM*,44.7µM*
CCOc1ccccc1Nc1nnc(-c2cc3cc(Cl)ccc3oc2=O)s1,-3.3%,31.7%,nt,5.3%,2.5%[59 µM]
COC(=O)c1ccccc1SC1CC(=O)N(c2ccccc2)C1=O (centres undefined),4.1%,54.4%,35.2%,15.9%,-4.0%
CCOC(=O)c1ccc(NC(=O)NNS(=O)(=O)c2cc(OC)ccc2OC)cc1,-6.2%,46.4%,nt,-23.7%,70.8µM*
O=C(NCCCO)c1ccc2nc(-c3ccco3)c(-c3ccco3)nc2c1,50.1µM*,?,28.2µM*,50.1µM*,7.08µM*
COc1ccc(NC2=C(c3ccccc3)C(=O)c3ccccc32)cc1Cl,-26.7%,32.6%,nt,0.3%,13.3%[59 µM]
Cn1c(=O)[nH]c(=O)c2c1[nH]c(=S)n2Cc1ccc(Cl)cc1,3.16µM*,14.1µM*,nt,22.4µM*,0.891µM*
O=C(COC(=O)/C=C/c1ccc(F)cc1)NC1CCCCCC1,0.0%,2.1%,-9.0%,nt,nt
c1ccc(-c2csc(=Nc3cccnc3)n2CC2CCCO2)cc1 (centres undefined),?,-11.1%,-15.5%,?,?
CC(C)Sc1nc2c(c(=O)[nH]c(=O)n2C)n1Cc1ccc(Cl)cc1,31.6µM*,?,5.6%,5.5%,?
Cc1ccc(C(=O)CC(C(=O)O)n2cccn2)cc1 (centres undefined),-12.6%,34.4%,7.9%,6.5%,50.1µM*
CCOC(=O)CSc1nnc2n(Cc3ccccc3)c(=O)c3c4c(sc3n12)CCC4,-15.3%[11.4 µM],-26.0%,7.8%,1.5%,39.8µM*
CCOC(=O)N1CCN(C(=O)c2ccc3c(=O)n4c(nc3c2)CCCCC4)CC1,-15.7%,8.8%,-14.7%,1.1%,-2.0%[59 µM]
Fc1ccccc1NC(=S)Nc1cccc2cnccc12,-35.7%,-29.7%,-2.5%,-35.6%,17.8µM*
O=C(/C=C/c1ccc(-c2ccc(F)cc2)o1)N1CCCC1,-28.4%,10.3%,nt,-14.4%,44.7µM*
O=C(CN1CCCC1)NC(c1ccccc1)c1ccccc1,1.41µM*,?,3.98µM*,-0.5%[0.457 µM],10µM*
Cc1c(/C=N/Nc2nc3ccccc3[nH]2)c2ccccc2n1C,31.6µM*,50.1µM*,nt,17.8µM*,nt
CCc1cc2c(-c3ccccc3)cc(=O)oc2c2c1OCN(Cc1ccc(F)cc1)C2,0.7%,81.4%,nt,8.4%,19.3%[59 µM]
SMILES,JMJD2A Tudor inh,HP1b binding inh,L3MBTL1 block,BAZ2B block,G9a block
O=C(C[n+]1ccc(C(=O)N/N=C/c2ccc(Br)cc2)cc1)c1ccccc1,-15.0%,28.6%,nt,-9.9%,7.94µM*
COc1cccc(-c2nc(N3CCN(C)CC3)c3ccccc3n2)c1O,?,-4.6%,-8.8%,?,?
COc1ccc(C(CC(=O)O)NC(=O)COc2ccccc2)cc1OC (centres undefined),-6.9%,12.8%,8.5%,-0.2%,79.4µM*
Cc1ccc(N2CCN(C(=O)c3nn(C)c4c3CSc3ccccc3-4)CC2C)cc1 (centres undefined),-9.6%,9.8%,nt,2.7%,-0.6%[59 µM]
Cc1cccc(Nc2ncc3c(n2)CC(c2ccco2)CC3=O)c1 (centres undefined),10.3%,17.0%,-6.1%,-2.3%,12.6%[12.7 µM]
N#Cc1cc[n+](CC(=O)c2ccc(NC(=O)c3ccccc3)cc2)cc1,-26.2%,27.9%,-4.2%,-2.3%,70.8µM*
Cc1ccc(S(=O)(=O)N/N=C\c2ccc([N+](=O)[O-])o2)cc1C,-16.6%,42.7%,nt,-4.9%,79.4%
Cc1ccc(NC(=O)C(=Cc2ccc(C(=O)O)cc2)C(=O)Nc2ccc(C)cc2C)c(C)c1,-10.9%,24.7%,0.4%,-17.8%,6.8%[12.7 µM]
Oc1ccc(/C=N/Nc2nccnc2Cl)c(O)c1,50.1µM*,30.2%,nt,14.1µM*,37.7%
CC(C)NCc1cc(Br)ccc1OCc1ccccc1,-5.1%,33.8%,7.6%,-1.3%,-36.9%
C[C@@H](C(=O)NCc1ccccc1)[C@@H]1C[C@@]1(C)[C@@H](NC(=O)OCc1ccccc1)c1ccccc1,-18.1%,36.1%,-8.7%,-0.2%,-25.1%
COc1ccc(NC(=S)NCCc2c(C)[nH]c3ccc(OC)cc23)cc1,?,-23.4%,nt,nt,50.1µM*
O=C(c1ccc(Cl)c(Cl)c1)N1CCC(=O)N(C(COCc2cccc(C(F)(F)F)c2)Cc2ccccc2)CC1 (centres undefined),-14.3%,27.9%,-13.8%,-26.9%,50.1µM*
CCOC(=O)Cn1nc(N2CCN(c3ccc(F)cc3)CC2)ccc1=O,-7.0%,38.8%,nt,nt,10.6%[59 µM]
CCOC(=O)c1ccc(N2C(=O)CC(N3CCN(Cc4ccccc4)CC3)C2=O)cc1 (centres undefined),-10.1%,12.7%,3.4%,4.0%,-7.9%
Cc1ccc(Nc2nc3ccccc3s2)c(C)c1,8.2%,47.1%,5.3%,8.6%,16.4%[59 µM]
C#CCOCCOCCOCCNc1nc(N2CCN(C(=O)[C@H]([C@@H](C)CC)n3cc([C@@H](N)CC(C)C)nn3)CC2)nc(N2CCN(C(=O)[C@H]([C@@H](C)CC)n3cc([C@@H](N)CC(C)C)nn3)CC2)n1,?,6.5%,-0.6%,79.4µM*,?
Cc1cccc(OCCCCn2nnc3sc4c(c3c2=O)CCC(C)C4)c1 (centres undefined),70.8µM*,60.7%,nt,?,?
COC(=O)c1ccc(CSc2nc3ccccc3c(=O)n2-c2ccccc2)o1,-20.8%,25.7%,nt,-24.5%,15.8µM*
CSc1cccc(NC(=O)CN2C(=O)COc3ccc(S(=O)(=O)N4CCC(C)CC4)cc32)c1,-18.3%,57.8%,nt,-20.3%,-5.7%[59 µM]
c1ccc2[nH]c(CN3CCOCC3)nc2c1,-13.3%,12.7%,nt,-28.3%,14.5%[59 µM]
NC(=NC1C2CC3CC(C2)CC1C3)Nc1ccc(I)cc1 (centres undefined),nt,nt,nt,nt,28.2µM*!
CC(C)(C)C1CCc2c(sc(NC(=O)c3ccncc3)c2C(N)=O)C1 (centres undefined),-9.5%,-0.6%,8.7%,3.9%,-6.5%[59 µM]
